In all, about 360,000 compounds went through this assay and about 1,600 (0.44%) were called active. The full list was thinned out, with actives kept by preference. Values without a mark were called inactive.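 How the source made its calls: active means every replicate showing at least 50% inhibition; inconclusive means mean inhibition at least 50% but not in every replicate; inactive means the rest.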
Molecular target: DNA repair protein RAD52 homolog (Homo sapiens) (UniProt P43351)
Assay: blockers of RAD52 strand annealing activity – biochemical, FRET, single point, set 2, primary screen (AID 651710)
Conditions: recombinant RAD52 DNA annealing, FRET fluorescence; at 18.7 µM; stronger effect = higher value

Chain of DNA repair protein RAD52 homolog (Homo sapiens) (P43351 whole entry, looked up): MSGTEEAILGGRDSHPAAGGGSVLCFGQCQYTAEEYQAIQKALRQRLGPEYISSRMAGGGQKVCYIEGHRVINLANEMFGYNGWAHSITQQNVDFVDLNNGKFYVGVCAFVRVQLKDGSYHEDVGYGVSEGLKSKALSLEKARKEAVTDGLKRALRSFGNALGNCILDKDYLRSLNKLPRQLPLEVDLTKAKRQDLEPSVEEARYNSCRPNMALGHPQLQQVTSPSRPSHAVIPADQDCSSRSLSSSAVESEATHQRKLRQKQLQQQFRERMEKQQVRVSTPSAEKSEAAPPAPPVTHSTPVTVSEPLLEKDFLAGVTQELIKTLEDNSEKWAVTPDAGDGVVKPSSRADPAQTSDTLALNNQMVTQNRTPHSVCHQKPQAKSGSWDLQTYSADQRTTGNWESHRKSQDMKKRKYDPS

C[N+]1(C)CCOC(O)(c2ccc(-c3ccc(C4(O)C[N+](C)(C)CCO4)cc3)cc2)C1 (stereo not given) was tested. Which inhibition did it give?
Its inhibition is 70.8% (active).

OC[C@@H]1[C@H]2c3ccccc3NC[C@H]2N1Cc1cccnc1 was tested. Which inhibition did it give?
The inhibition was 0.281%.

How did the inhibition turn out when O=C(Cc1cccnc1)N1CCCCN2[C@@H](CO)[C@H](c3ccc(C#CC4CCCC4)cc3)[C@@H]2C1 was run?
Its inhibition is 11.6%.

With COc1cccc(-c2ccc([C@H]3[C@H]4CN(C(=O)Cc5ccncc5)CCCCN4[C@H]3CO)cc2)c1 as the molecule, how does the inhibition read?
Its inhibition is -63.8%.

With O=C(Cc1ccncc1)N1CCCCN2[C@@H](CO)[C@H](c3ccc(C#CC4(O)CCCC4)cc3)[C@@H]2C1 as the molecule, how does the inhibition read?
The inhibition was -1.57%.

Which inhibition does the source give for CC1=CC(=Cc2sc3ccccc3[n+]2C)C=C(C)O1 here?
The inhibition was 60.3% (active).

Which inhibition does the source give for CCCCCCCCCCCCn1ccc(=N)cc1 here?
The inhibition was 50% (active).

Which inhibition does the source give for O=C(Cc1ccccc1)N1CCCCN2[C@H](C1)[C@H](c1ccc(C#CC3(O)CCCC3)cc1)[C@@H]2CO here?
The inhibition was -14.9%.

For COC(=O)[C@H]1[C@H](CO)[C@H]2Cn3c(ccc(C4=CCCC4)c3=O)[C@@H]1N2C(=O)CC1CC1, which inhibition is on record?
Its inhibition is -4.86%.

Which inhibition does the source give for O=C(O)[C@H]1[C@H](CO)[C@H]2Cn3c(ccc(-c4ccccc4F)c3=O)[C@@H]1N2C(=O)c1cccnc1 here?
The inhibition was 6.1%.

COc1ccc2c(c1O)-c1cccc3c1[C@@H](C2)N(C)CC3 was tested. Which inhibition did it give?
The inhibition was 60.5% (active).

With C[C@@H]1CN([C@H](C)CO)C(=O)CCCn2cc(nn2)CO[C@@H]1CN(C)C(=O)Oc1cccc2ccccc12 as the molecule, how does the inhibition read?
The inhibition was -6.69%.

For N#Cc1cccc(-c2ccc([C@H]3[C@@H](CO)N4CCCCN(C(=O)Cc5cccnc5)C[C@@H]34)cc2)c1, which inhibition is on record?
Its inhibition is -17%.

O=C(Cc1ccncc1)N1CCCCN2[C@@H](CO)[C@H](c3ccc(-c4ccncc4)cc3)[C@@H]2C1 was tested. Which inhibition did it give?
The inhibition was -1.75%.

For COc1c(O)ccc2c1-c1c3c(cc4c1C(C2)N(C)CC4)OCO3 (stereo not given), which inhibition is on record?
The inhibition was 6.1%.

How did the inhibition turn out when O=C(O)[C@H]1[C@H](CO)[C@H]2Cn3c(cccc3=O)[C@@H]1N2C(=O)c1ccccc1 was run?
The inhibition was 2.96%.

For CCOc1cccc(=NC2CCCCC2)c2c(C)[nH]c(C)c12, which inhibition is on record?
Its inhibition is 79.1% (active).

How did the inhibition turn out when Clc1ccc([C@@H]2CC3CCC2N3)cn1 (stereo not given in full) was run?
The inhibition was -8.46%.

How did the inhibition turn out when O=C(NC[C@@H]1CC[C@H]2NC[C@H]2O1)C1CCCC1 was run?
Its inhibition is -11.1%.

With COc1ccc2c(c1)[C@@]13CCCCC1[C@@H](C2)NCC3 (stereo not given in full) as the molecule, how does the inhibition read?
The inhibition was -7.04%.

For O=C(Cc1ccncc1)N1CCCCN2[C@H](CO)[C@@H](c3ccc(C#CC4(O)CCCC4)cc3)[C@H]2C1, which inhibition is on record?
Its inhibition is 1.26%.

Which inhibition does the source give for COC1=C[C@@H]2[C@@H]3Cc4ccc(OC)c(O)c4[C@]2(CCN3C)CC1=O here?
The inhibition was -9.71%.

O=c1[nH]c2ccccc2n1C1CCN(C(c2ccccc2)c2nnnn2Cc2ccccc2)CC1 (stereo not given) was tested. Which inhibition did it give?
The inhibition was -11.7%.

CCC(C)NC1(c2ccccc2)CCCCC1 (stereo not given) was tested. Which inhibition did it give?
Its inhibition is -8.77%.

How did the inhibition turn out when COc1ccc(C#Cc2ccc([C@H]3[C@H](CO)N4CCCCN(C(=O)Cc5ccccc5)C[C@@H]34)cc2)cc1 was run?
The inhibition was -26.3%.
